The text below walks through data of PMC7862700, “An all-to-all approach to the identification of sequence-specific readers for epigenetic DNA modifications on cytosine”.

Test in all cases: DAPPL (digital affinity profiling via proximity ligation, sequencing); 10 mM Tris-HCl pH 7.5, 50 mM NaCl, 1 mM DTT, 4% glycerol, room temperature, 30 min; GST-TFs on glutathione beads, 16-mer random dsDNA library, 0.1% formaldehyde crosslink after washing; high values mean tight binding
The target in one test is T1, FEV (Homo sapiens, UniProt Q99581 1-238).
T1 sequence: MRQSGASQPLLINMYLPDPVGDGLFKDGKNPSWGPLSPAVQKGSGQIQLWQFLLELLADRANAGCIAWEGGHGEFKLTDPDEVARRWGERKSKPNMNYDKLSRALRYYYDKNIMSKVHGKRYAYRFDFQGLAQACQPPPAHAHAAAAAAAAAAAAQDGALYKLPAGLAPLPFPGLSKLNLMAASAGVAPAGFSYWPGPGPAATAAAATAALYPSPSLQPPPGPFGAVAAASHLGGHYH
The note with it: protein: recombinant; tags: N-terminal GST; dsDNA, one strand shown. The procedure, abridged:
(§1)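 Human transcription factors were made in yeast as GST fusions, captured on glutathione beads and barcoded with DNA. With a tag-only sample included, the pool was incubated with 200 nmole of a random double-stranded 16-mer DNA library in Tris/NaCl/DTT/glycerol buffer at room temperature for 30 min, then crosslinked with 0.1% formaldehyde after washing, ligated by proximity, amplified and sequenced. For binding signal, each hexamer's read frequency for a factor is divided by its frequency for the tag-only sample.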

Another test concerns the target ETV5 (Homo sapiens, UniProt P41161 1-510). Particulars: protein: recombinant; tags: N-terminal GST; dsDNA, one strand shown. The method in brief:
as §1

The target of a further test is HSF1 (Homo sapiens, UniProt Q00613 1-529). Particulars: protein: recombinant; tags: N-terminal GST; chain copies: 3; dsDNA, one strand shown. The method in brief: as §1
Chain of HSF1 (Q00613 whole entry): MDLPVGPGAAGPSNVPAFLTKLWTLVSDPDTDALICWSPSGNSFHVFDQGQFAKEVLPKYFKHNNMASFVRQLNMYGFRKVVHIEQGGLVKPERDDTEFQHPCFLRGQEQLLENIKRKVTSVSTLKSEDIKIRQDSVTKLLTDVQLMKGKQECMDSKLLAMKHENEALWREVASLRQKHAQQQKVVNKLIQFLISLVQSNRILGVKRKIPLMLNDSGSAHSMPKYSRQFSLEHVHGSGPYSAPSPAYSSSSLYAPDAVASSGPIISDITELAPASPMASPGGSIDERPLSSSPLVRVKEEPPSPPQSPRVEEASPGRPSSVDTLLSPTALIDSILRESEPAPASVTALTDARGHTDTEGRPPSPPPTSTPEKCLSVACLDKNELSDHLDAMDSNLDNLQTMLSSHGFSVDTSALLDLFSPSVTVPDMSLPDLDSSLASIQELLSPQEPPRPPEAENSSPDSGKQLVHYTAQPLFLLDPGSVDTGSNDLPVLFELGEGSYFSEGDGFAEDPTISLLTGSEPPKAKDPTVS
In a further test the target is T2, SPIC (Homo sapiens, UniProt Q8N5J4 1-248).
T2 sequence: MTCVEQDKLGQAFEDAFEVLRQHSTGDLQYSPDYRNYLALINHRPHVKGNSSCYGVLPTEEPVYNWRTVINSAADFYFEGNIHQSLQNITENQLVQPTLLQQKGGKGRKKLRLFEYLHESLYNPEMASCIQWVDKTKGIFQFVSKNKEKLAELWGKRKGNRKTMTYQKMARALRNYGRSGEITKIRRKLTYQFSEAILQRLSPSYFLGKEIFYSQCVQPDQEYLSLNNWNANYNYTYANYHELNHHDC
The note with it: protein: recombinant; tags: N-terminal GST; dsDNA, one strand shown. The method in brief: as §1

Another test deals with ELF4 (Homo sapiens, UniProt Q99607 1-663). Particulars: protein: recombinant; tags: N-terminal GST; dsDNA, one strand shown. The procedure, abridged:
as §1

The target in another test is T3, ELK4 (Homo sapiens, UniProt P28324-2 1-405).
T3 sequence: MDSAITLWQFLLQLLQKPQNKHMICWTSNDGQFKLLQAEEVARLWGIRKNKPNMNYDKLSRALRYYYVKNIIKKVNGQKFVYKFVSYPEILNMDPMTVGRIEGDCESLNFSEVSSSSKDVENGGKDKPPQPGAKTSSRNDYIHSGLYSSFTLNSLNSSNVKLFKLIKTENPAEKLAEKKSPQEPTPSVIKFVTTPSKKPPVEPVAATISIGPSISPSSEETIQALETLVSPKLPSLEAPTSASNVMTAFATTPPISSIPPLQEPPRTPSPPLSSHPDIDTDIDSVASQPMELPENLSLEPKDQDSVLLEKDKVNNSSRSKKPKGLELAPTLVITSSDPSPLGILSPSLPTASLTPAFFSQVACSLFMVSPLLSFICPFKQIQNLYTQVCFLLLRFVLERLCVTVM
The note with it: protein: recombinant; tags: N-terminal GST; dsDNA, one strand shown. The procedure, abridged:
as §1

The next test has as its target T4, ETV2 (Homo sapiens, UniProt O00321 1-342).
T4 sequence: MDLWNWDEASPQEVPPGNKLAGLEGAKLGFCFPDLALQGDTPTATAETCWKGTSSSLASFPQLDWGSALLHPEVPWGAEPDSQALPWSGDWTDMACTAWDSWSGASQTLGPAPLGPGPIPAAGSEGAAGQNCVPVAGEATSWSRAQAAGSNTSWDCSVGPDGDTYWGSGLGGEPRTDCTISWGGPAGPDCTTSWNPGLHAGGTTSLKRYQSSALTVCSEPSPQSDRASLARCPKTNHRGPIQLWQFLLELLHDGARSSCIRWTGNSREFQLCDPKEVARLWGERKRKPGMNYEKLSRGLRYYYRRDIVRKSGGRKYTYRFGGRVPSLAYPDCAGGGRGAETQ
Particulars: protein: recombinant; tags: N-terminal GST; dsDNA, one strand shown. The method in brief:
as §1

The next test concerns the target T5, ELF3 (Homo sapiens, UniProt P78545 1-371).
T5 sequence: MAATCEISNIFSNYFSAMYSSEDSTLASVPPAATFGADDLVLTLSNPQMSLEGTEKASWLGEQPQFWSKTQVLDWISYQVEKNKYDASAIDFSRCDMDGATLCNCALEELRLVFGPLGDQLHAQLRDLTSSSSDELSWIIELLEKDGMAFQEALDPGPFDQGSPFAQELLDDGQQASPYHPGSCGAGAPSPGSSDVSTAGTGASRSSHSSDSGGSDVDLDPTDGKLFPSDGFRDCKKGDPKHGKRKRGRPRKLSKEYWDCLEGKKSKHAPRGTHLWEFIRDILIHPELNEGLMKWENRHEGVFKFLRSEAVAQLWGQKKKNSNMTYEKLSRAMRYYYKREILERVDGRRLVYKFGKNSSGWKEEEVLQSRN
Particulars: protein: recombinant; tags: N-terminal GST; dsDNA, one strand shown. The procedure, abridged:
as §1

In a further test the target is CRX (Homo sapiens, UniProt O43186 1-299). Particulars: protein: recombinant; tags: N-terminal GST; dsDNA, one strand shown. The method in brief: as §1
Chain of CRX (O43186 whole entry): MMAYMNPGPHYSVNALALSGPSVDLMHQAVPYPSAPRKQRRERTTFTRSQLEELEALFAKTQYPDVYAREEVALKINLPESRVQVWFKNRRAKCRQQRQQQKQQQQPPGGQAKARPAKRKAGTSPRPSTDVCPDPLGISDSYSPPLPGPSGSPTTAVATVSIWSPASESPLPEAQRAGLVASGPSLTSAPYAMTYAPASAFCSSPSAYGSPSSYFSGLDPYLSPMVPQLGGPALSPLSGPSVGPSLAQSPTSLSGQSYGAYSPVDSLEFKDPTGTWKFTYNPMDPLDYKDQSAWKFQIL
The target of another test is ETV1 (Homo sapiens, UniProt P50549 1-477). Particulars: protein: recombinant; tags: N-terminal GST; dsDNA, one strand shown. The procedure, abridged: as §1
Chain of ETV1 (P50549 whole entry): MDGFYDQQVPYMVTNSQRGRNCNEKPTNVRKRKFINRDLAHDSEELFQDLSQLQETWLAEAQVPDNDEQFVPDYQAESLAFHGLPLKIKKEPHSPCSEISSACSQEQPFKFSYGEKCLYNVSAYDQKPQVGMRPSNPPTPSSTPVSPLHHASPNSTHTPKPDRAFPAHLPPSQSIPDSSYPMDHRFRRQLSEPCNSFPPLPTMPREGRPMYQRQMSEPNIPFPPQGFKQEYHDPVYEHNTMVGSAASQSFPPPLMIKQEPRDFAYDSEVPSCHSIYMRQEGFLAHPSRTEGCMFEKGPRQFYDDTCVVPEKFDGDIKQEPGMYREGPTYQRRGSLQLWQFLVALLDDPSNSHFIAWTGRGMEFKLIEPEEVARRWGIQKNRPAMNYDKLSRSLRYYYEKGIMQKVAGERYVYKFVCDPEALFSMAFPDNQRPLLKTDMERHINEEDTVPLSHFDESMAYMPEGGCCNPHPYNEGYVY
The target of a further test is T6, ERF (Homo sapiens, UniProt P50548 1-548).
T6 sequence: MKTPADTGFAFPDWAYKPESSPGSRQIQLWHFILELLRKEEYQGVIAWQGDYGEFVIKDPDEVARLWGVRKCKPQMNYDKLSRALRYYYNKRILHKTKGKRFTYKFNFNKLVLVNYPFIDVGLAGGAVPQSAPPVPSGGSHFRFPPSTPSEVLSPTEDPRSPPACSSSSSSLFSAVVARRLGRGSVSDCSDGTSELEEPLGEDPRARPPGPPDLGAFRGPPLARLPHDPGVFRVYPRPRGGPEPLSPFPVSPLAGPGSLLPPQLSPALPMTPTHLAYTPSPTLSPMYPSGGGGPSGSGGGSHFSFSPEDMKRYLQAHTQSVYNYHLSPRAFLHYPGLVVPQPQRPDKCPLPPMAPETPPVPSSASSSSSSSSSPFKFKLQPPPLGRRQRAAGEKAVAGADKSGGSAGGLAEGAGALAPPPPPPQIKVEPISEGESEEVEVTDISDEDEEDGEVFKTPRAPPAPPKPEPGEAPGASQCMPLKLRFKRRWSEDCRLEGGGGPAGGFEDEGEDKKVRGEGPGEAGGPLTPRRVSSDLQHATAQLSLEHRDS
Particulars: protein: recombinant; tags: N-terminal GST; dsDNA, one strand shown. The procedure, abridged: as §1

The target of a further test is T7, ETV3L (Homo sapiens, UniProt Q6ZN32 1-361).
T7 sequence: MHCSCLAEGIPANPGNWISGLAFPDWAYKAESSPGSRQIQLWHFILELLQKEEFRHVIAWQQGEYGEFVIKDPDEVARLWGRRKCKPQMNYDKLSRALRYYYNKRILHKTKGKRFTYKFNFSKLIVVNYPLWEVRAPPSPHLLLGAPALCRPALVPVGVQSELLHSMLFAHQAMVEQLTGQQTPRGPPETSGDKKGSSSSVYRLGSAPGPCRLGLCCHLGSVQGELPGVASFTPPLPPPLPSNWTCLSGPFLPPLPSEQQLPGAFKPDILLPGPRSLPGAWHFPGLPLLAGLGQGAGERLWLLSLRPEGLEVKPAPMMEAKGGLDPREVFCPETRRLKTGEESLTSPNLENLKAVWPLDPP
The note with it: protein: recombinant; tags: N-terminal GST; dsDNA, one strand shown. The procedure, abridged: as §1

The target in the next test is T8, ETS2 (Homo sapiens, UniProt P15036 1-469).
T8 sequence: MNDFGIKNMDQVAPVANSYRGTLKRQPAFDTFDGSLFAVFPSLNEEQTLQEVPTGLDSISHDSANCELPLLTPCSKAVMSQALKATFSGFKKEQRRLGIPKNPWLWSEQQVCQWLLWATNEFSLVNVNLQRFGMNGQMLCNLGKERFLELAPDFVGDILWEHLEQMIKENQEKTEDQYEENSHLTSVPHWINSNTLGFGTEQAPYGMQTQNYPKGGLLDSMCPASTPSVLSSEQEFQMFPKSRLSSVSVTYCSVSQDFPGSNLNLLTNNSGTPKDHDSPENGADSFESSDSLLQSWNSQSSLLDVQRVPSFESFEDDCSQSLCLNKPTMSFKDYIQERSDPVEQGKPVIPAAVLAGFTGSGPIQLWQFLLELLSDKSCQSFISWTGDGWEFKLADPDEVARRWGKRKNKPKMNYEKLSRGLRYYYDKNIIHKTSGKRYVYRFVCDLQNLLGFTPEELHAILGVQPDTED
The note with it: protein: recombinant; tags: N-terminal GST; dsDNA, one strand shown. The method in brief: as §1

A further test addresses T9, SPDEF (Homo sapiens, UniProt O95238 1-335).
T9 sequence: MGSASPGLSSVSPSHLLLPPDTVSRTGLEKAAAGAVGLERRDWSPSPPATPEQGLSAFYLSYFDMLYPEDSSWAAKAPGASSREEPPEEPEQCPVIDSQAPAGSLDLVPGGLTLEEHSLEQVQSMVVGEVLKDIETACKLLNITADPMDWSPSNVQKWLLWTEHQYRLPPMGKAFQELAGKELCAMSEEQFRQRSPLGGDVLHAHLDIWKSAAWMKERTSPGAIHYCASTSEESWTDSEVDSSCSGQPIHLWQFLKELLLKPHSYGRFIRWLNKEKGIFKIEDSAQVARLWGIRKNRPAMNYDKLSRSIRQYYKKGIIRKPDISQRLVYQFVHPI
The note with it: protein: recombinant; tags: N-terminal GST; dsDNA, one strand shown. The procedure, abridged:
as §1

In the next test the target is T10, ETV7 (Homo sapiens, UniProt Q9Y603 1-341).
T10 sequence: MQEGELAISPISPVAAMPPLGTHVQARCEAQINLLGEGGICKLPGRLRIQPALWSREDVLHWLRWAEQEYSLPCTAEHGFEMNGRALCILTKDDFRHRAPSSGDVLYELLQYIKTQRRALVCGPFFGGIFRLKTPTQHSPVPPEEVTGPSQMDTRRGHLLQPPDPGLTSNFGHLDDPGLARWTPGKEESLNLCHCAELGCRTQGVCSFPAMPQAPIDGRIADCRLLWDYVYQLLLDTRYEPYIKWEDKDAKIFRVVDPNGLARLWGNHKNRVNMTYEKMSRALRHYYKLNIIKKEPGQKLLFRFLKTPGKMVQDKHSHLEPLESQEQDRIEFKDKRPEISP
The note with it: protein: recombinant; tags: N-terminal GST; dsDNA, one strand shown. The method in brief: as §1

A further test deals with T11, ELF5 (Homo sapiens, UniProt Q9UKW6-2 1-255).
T11 sequence: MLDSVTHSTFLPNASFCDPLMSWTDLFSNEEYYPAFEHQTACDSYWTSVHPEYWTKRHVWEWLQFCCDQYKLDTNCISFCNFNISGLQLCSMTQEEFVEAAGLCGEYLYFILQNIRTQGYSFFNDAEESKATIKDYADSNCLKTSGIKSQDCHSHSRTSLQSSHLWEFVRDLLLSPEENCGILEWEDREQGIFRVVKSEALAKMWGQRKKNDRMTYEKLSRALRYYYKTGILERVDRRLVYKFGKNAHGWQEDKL
Particulars: protein: recombinant; tags: N-terminal GST; dsDNA, one strand shown. The procedure, abridged: as §1

Another test deals with T12, ETV3 (Homo sapiens, UniProt P41162-2 1-143).
T12 sequence: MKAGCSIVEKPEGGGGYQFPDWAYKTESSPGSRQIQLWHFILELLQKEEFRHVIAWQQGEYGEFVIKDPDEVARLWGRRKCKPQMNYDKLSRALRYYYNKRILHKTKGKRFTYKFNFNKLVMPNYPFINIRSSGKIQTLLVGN
The note with it: protein: recombinant; tags: N-terminal GST; dsDNA, one strand shown. The method in brief: as §1

Another test addresses ETV6 (Homo sapiens, UniProt P41212 1-452). The note with it: protein: recombinant; tags: N-terminal GST; dsDNA, one strand shown. The method in brief:
as §1

Chain of ELF4 (Q99607 whole entry): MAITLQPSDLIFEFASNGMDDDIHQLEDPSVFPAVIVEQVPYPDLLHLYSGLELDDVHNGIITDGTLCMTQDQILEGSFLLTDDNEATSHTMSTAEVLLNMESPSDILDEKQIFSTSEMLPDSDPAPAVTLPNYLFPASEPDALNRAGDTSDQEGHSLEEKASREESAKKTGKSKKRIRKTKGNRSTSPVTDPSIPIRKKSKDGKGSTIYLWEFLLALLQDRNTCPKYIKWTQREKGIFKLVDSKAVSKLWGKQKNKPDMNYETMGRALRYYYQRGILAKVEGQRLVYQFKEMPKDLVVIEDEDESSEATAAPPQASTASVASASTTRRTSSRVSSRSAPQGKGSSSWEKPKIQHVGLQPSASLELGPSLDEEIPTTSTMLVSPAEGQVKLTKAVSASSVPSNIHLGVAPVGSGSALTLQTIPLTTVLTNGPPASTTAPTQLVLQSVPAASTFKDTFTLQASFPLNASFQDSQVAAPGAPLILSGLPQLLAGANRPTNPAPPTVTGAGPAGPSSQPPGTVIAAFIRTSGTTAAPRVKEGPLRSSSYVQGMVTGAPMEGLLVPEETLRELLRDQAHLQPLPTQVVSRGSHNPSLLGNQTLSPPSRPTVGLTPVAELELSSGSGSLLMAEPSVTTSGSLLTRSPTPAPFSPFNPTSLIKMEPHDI
Chain of ETV6 (P41212 whole entry): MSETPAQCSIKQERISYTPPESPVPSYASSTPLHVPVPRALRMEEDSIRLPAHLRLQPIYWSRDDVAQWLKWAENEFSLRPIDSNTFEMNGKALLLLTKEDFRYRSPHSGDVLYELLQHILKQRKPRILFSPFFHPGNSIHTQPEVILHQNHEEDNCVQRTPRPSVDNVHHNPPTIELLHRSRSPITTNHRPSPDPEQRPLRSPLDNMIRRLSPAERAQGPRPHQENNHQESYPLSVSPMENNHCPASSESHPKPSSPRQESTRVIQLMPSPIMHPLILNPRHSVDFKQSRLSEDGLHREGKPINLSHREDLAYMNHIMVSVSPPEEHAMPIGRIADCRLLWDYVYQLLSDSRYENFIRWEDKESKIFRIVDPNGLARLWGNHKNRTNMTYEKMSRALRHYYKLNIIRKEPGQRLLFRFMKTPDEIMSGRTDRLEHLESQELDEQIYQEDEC
Chain of ETV5 (P41161 whole entry): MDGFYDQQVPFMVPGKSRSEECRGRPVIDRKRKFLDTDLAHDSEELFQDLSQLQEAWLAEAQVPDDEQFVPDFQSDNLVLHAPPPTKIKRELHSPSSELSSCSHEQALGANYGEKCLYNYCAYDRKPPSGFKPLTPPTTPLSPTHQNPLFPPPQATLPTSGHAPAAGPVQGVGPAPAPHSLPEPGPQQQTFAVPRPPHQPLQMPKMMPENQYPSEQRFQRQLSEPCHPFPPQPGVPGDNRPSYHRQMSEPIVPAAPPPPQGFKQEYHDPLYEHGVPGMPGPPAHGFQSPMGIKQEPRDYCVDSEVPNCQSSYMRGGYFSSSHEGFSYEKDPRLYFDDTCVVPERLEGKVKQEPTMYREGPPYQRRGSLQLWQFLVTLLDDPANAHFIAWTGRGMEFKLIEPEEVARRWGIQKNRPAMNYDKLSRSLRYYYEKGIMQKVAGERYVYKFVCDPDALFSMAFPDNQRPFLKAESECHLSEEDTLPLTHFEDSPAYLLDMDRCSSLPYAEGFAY

With CGCCTT, the binding signal with FEV is 1.39 fold enrichment (6-mer frequency, TF over GST control); with ETV5 it was 1.37 fold enrichment (6-mer frequency, TF over GST control); with HSF1, 1.32 fold enrichment (6-mer frequency, TF over GST control); with SPIC it was 1.47 fold enrichment (6-mer frequency, TF over GST control); in the test with ELF4, 1.54 fold enrichment (6-mer frequency, TF over GST control); in the test with ELK4, 1.52 fold enrichment (6-mer frequency, TF over GST control). Besides, the binding signal is 1.64 fold enrichment (6-mer frequency, TF over GST control) with ETV2; 1.26 fold enrichment (6-mer frequency, TF over GST control) in the test with ELF3; 1.38 fold enrichment (6-mer frequency, TF over GST control) in the test with CRX; 1.38 fold enrichment (6-mer frequency, TF over GST control) in the test with ETV1; 1.35 fold enrichment (6-mer frequency, TF over GST control) in the test with ERF; 1.29 fold enrichment (6-mer frequency, TF over GST control) in the test with ETV3L. Also, the binding signal with ETS2 was 1.3 fold enrichment (6-mer frequency, TF over GST control); in the test with SPDEF, 1.3 fold enrichment (6-mer frequency, TF over GST control); with ETV7 it was 1.34 fold enrichment (6-mer frequency, TF over GST control); with ELF5, 1.52 fold enrichment (6-mer frequency, TF over GST control); with ETV3 it was 1.45 fold enrichment (6-mer frequency, TF over GST control); with ETV6 it was 1.52 fold enrichment (6-mer frequency, TF over GST control).
